# Most compounds without a hit are left out; they make up all but 11% or so of the library.
# HPGD inh = qHTS Assay for Inhibitors of HPGD (15-Hydroxyprostaglandin Dehydrogenase) | Potency, µM, actives largely listed as inhibitors | AID 894, 2007 | purified HPGD, NADH fluorescence kinetic, PGE2 substrate | 15-hydroxyprostaglandin dehydrogenase [NAD(+)] (Homo sapiens), P15428 | 150,000 tested, 4.3% active; active = well fitted inhibition curve with a large enough effect, not every such curve was filed as active; inconclusive = small, poorly fitted or top-dose-only effect, or another doubt; inactive = no such curve, though single readings can be large or run the other way
# Target sequence (P15428 whole entry, looked up): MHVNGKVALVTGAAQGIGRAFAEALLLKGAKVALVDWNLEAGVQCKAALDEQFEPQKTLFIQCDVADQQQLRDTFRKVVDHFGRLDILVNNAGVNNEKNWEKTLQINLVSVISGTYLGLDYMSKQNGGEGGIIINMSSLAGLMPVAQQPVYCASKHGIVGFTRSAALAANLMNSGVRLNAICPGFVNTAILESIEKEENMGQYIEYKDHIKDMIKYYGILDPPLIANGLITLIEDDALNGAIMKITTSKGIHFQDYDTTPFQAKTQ
#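 20 nM HPGD preincubated 15 min at room temperature with compound in 50 mM Tris-HCl pH 8, 0.01% Tween 20. Started with 1 mM NAD+ and 30 uM prostaglandin E2; NADH fluorescence (360/450 nm) read 5 times over 30-s intervals, last minus first.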
# PNC inhibitor = High Content Assay for Compounds that inhibit the Assembly of the Perinucleolar Compartment. activity change (PNC), negative = inhibition, % at 10 µM. PC3M PTB-GFP, PNC prevalence imaging, 16 h; stronger effect = lower value. 140,000 tested, 3.1% active. AID 2417, 2010;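 active = readout at or below -70, meaning at least 70% loss of cells showing the perinucleolar compartment, a nuclear body marking cancer cells; inconclusive = readout between -30 and a set limit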
#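 Read-out is percentage of cells bearing a perinucleolar compartment, from automated 20x imaging of fixed, Hoechst-stained PC3M PTB-GFP cells. Cells were seeded 4 h, then exposed 16 h to compound (23 nl of library stock) in duplicate plates.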
# ALDH1A1 block = qHTS Assay for Inhibitors of Aldehyde Dehydrogenase 1 (ALDH1A1); Aldehyde dehydrogenase 1A1 (Homo sapiens), P00352; Purified ALDH1A1, NADH fluorescence, propionaldehyde substrate; 220,000 tested, 7.3% active; Potency, µM (series often up to 75.3 µM), usual class: inhibitors; active = well fitted inhibition curve with a large enough effect, not every such curve was filed as active; inconclusive = small, poorly fitted or top-dose-only effect, or another doubt; inactive = no such curve, though single readings can be large or run the other way
# Target sequence (P00352 whole entry, looked up): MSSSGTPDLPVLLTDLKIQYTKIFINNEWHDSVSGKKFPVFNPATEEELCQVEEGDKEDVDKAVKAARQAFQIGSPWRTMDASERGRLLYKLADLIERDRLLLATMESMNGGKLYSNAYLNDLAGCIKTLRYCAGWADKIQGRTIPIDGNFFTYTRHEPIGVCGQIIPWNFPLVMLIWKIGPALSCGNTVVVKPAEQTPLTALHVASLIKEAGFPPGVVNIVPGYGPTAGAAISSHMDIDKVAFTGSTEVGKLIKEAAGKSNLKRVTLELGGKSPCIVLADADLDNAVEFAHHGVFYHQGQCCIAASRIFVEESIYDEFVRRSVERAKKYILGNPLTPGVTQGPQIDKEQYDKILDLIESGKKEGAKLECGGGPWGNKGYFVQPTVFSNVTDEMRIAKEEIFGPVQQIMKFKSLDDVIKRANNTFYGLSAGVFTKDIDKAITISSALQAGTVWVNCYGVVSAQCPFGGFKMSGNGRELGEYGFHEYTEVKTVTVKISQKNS
# HTT cytoprotect = qHTS Multiplex Assay to Identify Dual Action Probes in a Cell Model of Huntington: Cytoprotection (ATP); AID 1471, 2008; PC12 HTT-Q103 induced, cytoprotection, ATP luminescence, 40 h; Potency, µM (doses to about 56.4 µM), usual class: activators; 230,000 tested, 0.14% active; also: nearly all actives have a fitted effect of over 45% in size
#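 PC12 cells with ecdysone-inducible HTT exon 1 Q103-GFP, induced with 100 nM tebufenozide and co-treated with library compounds in a dose series (1536-well, 1500 cells/well). Cytoprotection read as ATP content by ATPlite luminescence.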
# HttQ103 aggreg = qHTS Multiplex Assay to Identify Dual Action Probes in a Cell Model of Huntington: Aggregate Formation (GFP). Potency, µM (titrated, usually from 46.1 µM), hits mostly inhibitors. PC12 HttQ103-GFP aggregates, Acumen cytometry, 40 h. AID 1688, 2009. 220,000 tested, 1.1% active; also: nearly all actives have a fitted effect of over 60% in size
#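 PC12 cells with ecdysone-inducible HTT exon1 Q103-GFP, induced by 100 nM tebufenozide, given compounds in a concentration series. GFP aggregates (1–25 um, 6 SD above background) counted in lysates by laser-scanning cytometry, 488 nm excitation.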
# CBFb-RUNX1 inh = qHTS Assay for Compounds Blocking the Interaction Between CBF-beta and RUNX1 for the Treatment of Acute Myeloid Leukemia; Runt-related transcription factor 1 (Homo sapiens) + Core-binding factor subunit beta …; AlphaScreen CBFb-His/RUNX1-biotin binding, biochemical; Potency, µM (doses to about 59.8 µM), actives largely listed as inhibitors; 230,000 tested, under 10 active; AID 1477, 2009
#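 Bead-based AlphaScreen assay; binding partners His-tagged CBF-beta and biotinylated RUNX1 at 30 nM each. Compound exposure 15 min after a 20-min protein preincubation; bead step 90 min; all steps at room temperature.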
# Hits are given with their value; i = inactive; ? = inconclusive; nt = no result shown; [ ] = dose if it differs, or a comment. Unless noted, calls follow the shape of the dose curve; as a rule, active = well fitted curve in the direction sought with a large enough effect; inconclusive = small, poorly fitted or top-dose-only effect, or another doubt; inactive = no such curve, though single readings can be large; an effect the other way counts as inactive or inconclusive.
SMILES,HPGD inh,PNC inhibitor,ALDH1A1 block,HTT cytoprotect,HttQ103 aggreg,CBFb-RUNX1 inh
CN(C)c1ncc2ncc(=O)n(Cc3cccs3)c2n1,?,nt,?,i,nt,nt
Clc1ccc(-c2nnc(-c3ccco3)nc2N2CCCCC2)cc1,?,?,2.2µM,nt,i,i
O=C(C1CC1)N1CCc2cc(Br)cc(S(=O)(=O)NCCN3CCOCC3)c21,i,i,i,i,i,i
COc1ccc2c(c1OC)C(Cc1ccccc1)N1CCc3cc4c(cc3C1C2)OCO4 (stereo not drawn),?,nt,?,i[1.9 µM],nt,i
Cc1cc2c(c(=O)o1)C(C(C)C)C(C#N)=C(N)O2 (stereo not drawn),i,i,?,i[10 µM],i,i
Cc1ccc(N=Cc2cc3c(cc2O)OC(N)=C(C#N)C3c2ccccc2)cc1 (stereo not drawn),i,?,i,i[1.9 µM],10µM,i
Cc1cccc(CNc2nc(-c3ccc4c(c3)OCO4)nc3ccccc23)c1,nt,nt,?,i,nt,nt
CN(C)c1ccc(S(=O)(=O)NCC(=O)OCC(=O)Nc2cc(Cl)cc(Cl)c2)cc1[N+](=O)[O-],i,i,14µM,i[10 µM],i,i
COc1ccccc1C(=O)Nc1ccccc1N1CCN(S(C)(=O)=O)CC1,?,-91,?,i[0.074 µM],i,i
CC(=O)/C(C#N)=C1\NC(=O)C(Cc2ccccc2C)S1 (stereo not drawn),nt,nt,nt,i[10 µM],i[9.22 µM],i
C=CCn1c(N)c(C(=O)NCCC2=CCCCC2)sc1=S,14µM,i,3.5µM,i[10 µM],i,i
CCCCCCCCCCCCCCCCN,nt,nt,nt,?,i,nt
CC[C@]1(O)C[C@@H]2CN(CCc3c([nH]c4ccccc34)[C@](C(=O)OC)(c3cc4c(cc3OC)N(C=O)[C@H]3[C@@](O)(C(=O)OC)[C@H](C(=O)OC)[C@@]5(CC)C=CCN6CC[C@]43[C@H]65)C2)C1,i,nt,i,i,nt,i
O=C(C1CC1)N1CCc2cc(Br)cc(S(=O)(=O)NCc3ccc4c(c3)OCO4)c21,i,i,10µM,i,i,i
CCOC(=O)c1ccc2nc(CCC(=O)N[C@H](C(=O)OC)C(C)C)c(=O)n(CC)c2c1,nt,nt,?,i,i,i
CCOc1ccc(NS(=O)(=O)c2ccc(NC(C)=O)c(OC)c2)cc1,i,i,5µM,i,i[9.22 µM],i
O=S(=O)(c1cnc(Cl)c(Br)c1)N1CCCCCC1,i,i,8.91µM,nt,i,i
O=C(NCc1ccccc1)c1cccc(COc2cc(Cl)ccc2Cl)c1,i,?,i,i[10 µM],i,i
COc1ccc(/C(=C\C(=O)O)c2nccc3cc(OC)c(OC)cc23)cc1OC,i,nt,i,i,nt,i
CCCc1nc(SCc2ccc(Cl)cc2Cl)n[nH]1,16µM,i,i,i,i[9.22 µM],i
O=C(CNc1cccc([N+](=O)[O-])c1)N/N=C/c1ccc([N+](=O)[O-])o1,nt,nt,2µM,i[1.9 µM],i[9.22 µM],i
CC1(C)Oc2ccc(NC(=O)C3COc4ccccc4O3)cc2O1 (stereo not drawn),20µM,i,0.0355µM,i,i,i
C[C@H](C(=O)CC(=O)OC(C)(C)C)[C@H](O)c1ccccc1,nt,nt,nt,nt,nt,i
Cc1cccc(-n2nnnc2SCC(=O)NCCN2C(=O)CSC2=O)c1,i,i,20µM,i,i,i
O=C(C1Cc2ccccc2O1)N1CCCCC1 (stereo not drawn),25µM,i,i,i[10 µM],i,i
SMILES,HPGD inh,PNC inhibitor,ALDH1A1 block,HTT cytoprotect,HttQ103 aggreg,CBFb-RUNX1 inh
COc1ccc(NC(=O)CN2CCN(S(=O)(=O)c3ccc(Cl)cc3)CC2)cc1Cl,i,i,i,i,i,i
Cc1ccc2c(C(=O)N3CCN(c4ccccc4)CC3)cc(-c3cccnc3)nc2c1C,nt,nt,?,i[10 µM],10µM,i
COc1cccc(N2CCN(c3ncnc4c3[nH]c3ccccc34)CC2C)c1 (stereo not drawn),i,?,35µM,i[10 µM],11µM,i
NNC(=O)c1sccc1OCc1ccc(Cl)cc1Cl,nt,nt,3.55µM,i[10 µM],i,i
COc1ccc(Oc2ncc3nc(-c4ccc(F)cc4)c(=O)n(Cc4cccs4)c3n2)cc1,nt,nt,?,i,nt,nt
O=S1(=O)CC(NCc2ccccc2)C(Nc2ccccc2)C1 (stereo not drawn),i,i,i,i[10 µM],i,i
O=C(CSc1ccc2nnc(-c3ccc(Cl)cc3)n2n1)N1CCc2ccccc21,14µM,?,?,i[10 µM],i,i
O=C(NCc1ccccn1)C1(C(F)(F)F)CC(CCCO)CCCO1 (stereo not drawn),nt,nt,nt,nt,nt,i
Cc1ccc(NC(=O)OCc2ccccc2S(C)=O)cc1 (stereo not drawn),nt,nt,i,i[10 µM],i,i
CCCOc1c(Cl)cc(/C=N/O)cc1OCC,25.1µM,i,?,i,?,i
CNC(=O)COC(=O)c1cc(SC)ccc1Cl,nt,nt,i,?,i,i
COc1ccc(NC(=O)CSc2nc3[nH]ncc3c(=O)n2-c2ccccc2C)cc1OC,i,?,28µM,nt,?,i
C[C@@H](C[C@@H](O)[C@H](O)C(C)(C)O)[C@@H]1CC[C@]2(C)C3=CC[C@H]4C(C)(C)C(=O)CC[C@]4(C)[C@H]3CC[C@@]12C,i,i,i,nt,35µM,i
CCn1c(/C=C/Nc2ccccc2)[n+](CC)c2cc(Cl)c(Cl)cc21,i,-96.0,i,i[10 µM],?,i
C=C/C(C)=C/[C@]1(C)SC(=O)C(C)=C1O,nt,nt,nt,i[1.9 µM],nt,nt
O=C(C1CC(c2ccccc2O)=NO1)N1CCc2ccccc2C1 (stereo not drawn),16µM,i,i,i,i[9.22 µM],i
N#Cc1cccc(CS(=O)(=O)c2nc3ccccc3s2)c1,i,nt,14.1µM,nt,nt,i
NNC(=O)c1cc2sccc2s1,nt,nt,2.5µM,i[10 µM],i[9.22 µM],i
NC(=O)C1CCN(C(=O)CN2CCCc3ccccc32)CC1,?,i,20µM,i[0.074 µM],i,i
